The results in this text go back to PubChem BioAssay (EPA / NIEHS).

Broadly, the AC50 is the concentration at which the activity in the assay is half-maximal.

SMILES strings stand for the structures. Activity calls are given as the source filed them. Rule for the calls: active = hit-call score of the fitted dose curve at least 0.9, where 1 is the maximum; inactive = score below 0.9.

Test [1] in a line: ATG_GLI_CIS: Attagene CIS-FACTORIAL HepG2 Assay for human Zinc Finger Protein GLI1 (AID 2282945). As to conditions: HepG2, Attagene cis-factorial reporter mRNA, GLI element; actives raise or lower the signal. In a few lines: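 Transiently transfected HepG2 cells report endogenous transcription factor activity via cis-element-driven reporter units. After 24 h compound exposure, reporter mRNA was measured by RT-PCR with capillary electrophoresis; bidirectional fitting against DMSO baseline.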

The target of test [2] is Bile acid receptor (Homo sapiens) (UniProt Q96RI1). The test is described as follows: ATG_IR1_CIS: Attagene CIS-FACTORIAL HepG2 Assay for human Nuclear Receptor Subfamily 1 Group H Member 4 (NR1H4), IR1 submotif (AID 2282946). The following applies: IR1 reporter transcription, actives raise or lower the signal. The essentials: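 Fluorescence of capillary-separated, HpaI-digested RT-PCR reporter products gave IR1-element mRNA induction in HepG2 cells 24 h after dosing. Endogenous transcription factors drove the cis-regulated reporters; activity was fitted bidirectionally against DMSO.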

Test [3] is described as follows: ATG_GRE_CIS: Attagene CIS-FACTORIAL HepG2 Assay for human Glucocorticoid Response Elements (GRE) (AID 2282947). The following applies: HepG2 GRE cis-reporter, Attagene multiplex mRNA; actives raise or lower the signal. In a few lines:
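Read-out: fluorescent reporter-transcript fragments separated by capillary electrophoresis after RT-PCR. Transiently transfected HepG2 cells carrying cis-element-driven reporter units were dosed for 24 h; gain or loss of signal fitted against DMSO control.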

Test [4] is described as follows: ATG_ISRE_CIS: Attagene CIS-FACTORIAL HepG2 Assay for human Interferon Regulatory Factor 1 (IRF1) binding to an Interferon-Stimulated Response Element (ISRE) (AID 2282948). As to conditions: HepG2 ISRE cis-reporter (Attagene), mRNA transcription readout; actives raise or lower the signal. In a few lines: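 Read-out: fluorescent RT-PCR products resolved by capillary electrophoresis, reporting endogenous transcription factor activity via ISRE-driven reporter mRNA in transfected HepG2 cells dosed for 24 h; gain or loss fitted relative to DMSO.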

Test [5] in a line: ATG_M_32_CIS: Attagene CIS-FACTORIAL HepG2 Assay for M32 Transcription Factor (Internal Marker) (AID 2282949).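 Note: background control marker of the multiplexed CIS panel rather than a real target.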 As to conditions: HepG2 Attagene cis-factorial M32 reporter, mRNA; actives raise or lower the signal. In a few lines: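 Using DMSO as baseline, bidirectional curve fits were applied to reporter mRNA signals. These came from transiently transfected HepG2 cells exposed for 24 h, with RNA analysed by RT-PCR, FAM primer extension, HpaI digestion and CE.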

The nature of test [6]: ATG_M_06_CIS: Attagene CIS-FACTORIAL HepG2 Assay for M06 Transcription Factor (Internal Marker) (AID 2282950). As to conditions: HepG2 Attagene CIS-FACTORIAL M06 internal marker reporter; actives raise or lower the signal. In a few lines: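 One of many multiplexed endpoints: HepG2 reporter mRNA after 24 h dosing, detected by RT-PCR and capillary electrophoresis fluorescence; gain or loss of signal analysed against DMSO.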

Test [7] has as its target Hypoxia-inducible factor 1-alpha (Homo sapiens) (UniProt Q16665). Nature of the test: ATG_HIF1a_CIS: Attagene CIS-FACTORIAL HepG2 Assay for human Hypoxia Inducible Factor 1 (HIF1A) (AID 2282951). The following applies: HepG2 Attagene cis-factorial HIF1a reporter transcription; actives raise or lower the signal. In a few lines: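 Activity is fitted in both directions relative to DMSO. Reporter transcripts are read by RT-PCR, fluorescent primer extension and capillary electrophoresis after 24 h chemical treatment. The cells are HepG2 carrying transiently transfected cis-element-driven reporter units responding to endogenous factors.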

The target of test [8] is Hepatocyte nuclear factor 6 (Homo sapiens) (UniProt Q9UBC0). Nature of the test: ATG_HNF6_CIS: Attagene CIS-FACTORIAL HepG2 Assay for human Hepatocyte Nuclear Factor 6 (HNF6) (AID 2282952). As to conditions: HepG2 Attagene cis-factorial HNF6 reporter transcription; actives raise or lower the signal. In a few lines: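 Using cis-element reporters in HepG2 liver cells, the assay tracks endogenous factor-driven transcription 24 h post-dosing. Signal comes from 6-FAM-labelled, HpaI-digested RT-PCR fragments, with gain or loss scored against DMSO.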

The nature of test [9]: ATG_MRE_CIS: Attagene CIS-FACTORIAL HepG2 Assay for human Metal Responsive Element (MRE) (AID 2282954). The following applies: HepG2 MRE cis-reporter transcription, Attagene multiplex; actives raise or lower the signal. In a few lines:
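RT-PCR/capillary electrophoresis readout of reporter mRNA, 24 h post-dosing, in HepG2 cells transfected with multiplexed cis-regulated reporter constructs. Gain or loss of signal fitted bidirectionally against DMSO baseline.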

Test [10] concerns the target Heat shock factor protein 1 (Homo sapiens) (UniProt Q00613). The test is described as follows: ATG_HSE_CIS: Attagene CIS-FACTORIAL HepG2 Assay for human Heat Shock Transcription Factor 1 (HSE) (AID 2282953). As to conditions: HepG2 HSE cis-reporter, Attagene RNA transcription; actives raise or lower the signal. In a few lines: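 Using HepG2 with transfected cis-driven reporter constructs, compound effects on endogenous factor activity are scored as reporter mRNA change at 24 h. Detection: RT-PCR, HpaI digestion, capillary electrophoresis; bidirectional fitting to DMSO.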

Bile acid receptor (Homo sapiens), sequence (Q96RI1 whole entry, looked up): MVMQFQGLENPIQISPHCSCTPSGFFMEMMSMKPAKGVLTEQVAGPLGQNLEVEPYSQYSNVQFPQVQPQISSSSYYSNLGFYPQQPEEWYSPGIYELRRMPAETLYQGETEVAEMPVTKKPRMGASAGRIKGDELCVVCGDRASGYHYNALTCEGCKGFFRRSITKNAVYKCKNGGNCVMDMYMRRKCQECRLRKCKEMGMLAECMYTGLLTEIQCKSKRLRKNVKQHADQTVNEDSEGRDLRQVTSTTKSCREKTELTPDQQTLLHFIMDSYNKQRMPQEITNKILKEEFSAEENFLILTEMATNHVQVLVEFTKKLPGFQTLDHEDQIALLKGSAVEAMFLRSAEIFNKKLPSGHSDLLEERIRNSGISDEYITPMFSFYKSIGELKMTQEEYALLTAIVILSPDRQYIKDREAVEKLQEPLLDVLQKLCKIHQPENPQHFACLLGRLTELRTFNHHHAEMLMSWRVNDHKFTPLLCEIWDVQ
Hypoxia-inducible factor 1-alpha (Homo sapiens), sequence (Q16665 whole entry, looked up): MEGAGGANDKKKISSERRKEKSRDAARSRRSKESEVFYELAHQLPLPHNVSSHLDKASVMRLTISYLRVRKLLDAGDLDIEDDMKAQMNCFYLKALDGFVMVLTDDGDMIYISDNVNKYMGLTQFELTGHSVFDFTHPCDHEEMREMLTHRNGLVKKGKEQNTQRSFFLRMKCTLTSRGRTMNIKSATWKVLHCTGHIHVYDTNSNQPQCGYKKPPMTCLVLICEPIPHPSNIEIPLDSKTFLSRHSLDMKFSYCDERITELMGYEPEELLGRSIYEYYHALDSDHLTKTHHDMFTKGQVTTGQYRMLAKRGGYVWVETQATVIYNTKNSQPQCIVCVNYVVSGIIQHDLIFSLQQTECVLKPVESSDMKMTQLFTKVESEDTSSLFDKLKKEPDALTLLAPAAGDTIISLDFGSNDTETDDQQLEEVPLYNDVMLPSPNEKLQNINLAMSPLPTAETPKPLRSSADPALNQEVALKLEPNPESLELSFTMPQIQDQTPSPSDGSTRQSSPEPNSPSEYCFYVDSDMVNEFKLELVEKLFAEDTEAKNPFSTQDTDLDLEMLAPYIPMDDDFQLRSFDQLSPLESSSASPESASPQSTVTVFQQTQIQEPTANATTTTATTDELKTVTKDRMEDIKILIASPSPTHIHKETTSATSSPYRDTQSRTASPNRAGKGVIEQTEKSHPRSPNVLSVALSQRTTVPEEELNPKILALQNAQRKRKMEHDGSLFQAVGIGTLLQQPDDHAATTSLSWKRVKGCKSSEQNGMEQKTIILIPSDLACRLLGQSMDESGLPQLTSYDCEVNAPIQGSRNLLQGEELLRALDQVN
Hepatocyte nuclear factor 6 (Homo sapiens), sequence (Q9UBC0 whole entry, looked up, the tested form may be a part): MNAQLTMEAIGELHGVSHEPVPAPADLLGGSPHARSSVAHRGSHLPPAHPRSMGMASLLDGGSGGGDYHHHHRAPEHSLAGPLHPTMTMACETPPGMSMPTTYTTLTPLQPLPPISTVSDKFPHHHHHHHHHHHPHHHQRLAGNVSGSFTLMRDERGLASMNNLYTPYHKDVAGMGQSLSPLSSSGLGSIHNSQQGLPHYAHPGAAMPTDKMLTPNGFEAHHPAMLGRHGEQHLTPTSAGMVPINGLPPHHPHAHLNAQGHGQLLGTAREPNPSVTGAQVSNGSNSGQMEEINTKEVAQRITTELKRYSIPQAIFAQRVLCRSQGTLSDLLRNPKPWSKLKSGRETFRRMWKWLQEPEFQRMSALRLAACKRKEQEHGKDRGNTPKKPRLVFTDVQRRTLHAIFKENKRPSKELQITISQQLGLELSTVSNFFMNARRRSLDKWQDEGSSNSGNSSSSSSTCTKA
Heat shock factor protein 1 (Homo sapiens), sequence (Q00613 whole entry, looked up): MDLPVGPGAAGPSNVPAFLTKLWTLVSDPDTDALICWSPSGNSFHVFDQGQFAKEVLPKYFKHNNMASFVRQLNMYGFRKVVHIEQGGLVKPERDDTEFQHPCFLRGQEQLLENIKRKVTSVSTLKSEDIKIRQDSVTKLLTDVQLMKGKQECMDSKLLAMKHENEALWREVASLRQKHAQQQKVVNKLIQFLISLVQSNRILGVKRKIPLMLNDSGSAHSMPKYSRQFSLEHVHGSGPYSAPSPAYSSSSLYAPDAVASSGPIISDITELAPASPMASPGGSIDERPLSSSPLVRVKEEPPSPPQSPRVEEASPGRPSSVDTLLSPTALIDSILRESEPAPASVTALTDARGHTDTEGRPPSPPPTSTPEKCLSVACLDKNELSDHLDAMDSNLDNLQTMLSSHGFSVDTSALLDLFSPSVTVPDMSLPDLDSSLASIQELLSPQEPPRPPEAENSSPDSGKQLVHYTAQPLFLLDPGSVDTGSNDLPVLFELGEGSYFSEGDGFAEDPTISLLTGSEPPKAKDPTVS

As for `O=S(=O)(Cl)C(F)(F)C(F)(F)C(F)(F)C(F)(F)C(F)(F)C(F)(F)C(F)(F)C(F)(F)F`, the compound was called inactive in test [1], in test [2], in test [3], in test [4], in [5] and in test [6]. The result in test [7], in test [8] and in [9] was inactive.

With `O=S(=O)(O)c1ccc(Cl)cc1`, the call in test [1], in test [2], in test [3], in [4], in test [5] and in test [6] was inactive. In addition, the compound was classed as inactive in test [7], in test [8], in test [10] and in [9].

`CCOC(=O)C1CC(=O)C(=C(O)C2CC2)C(=O)C1` (stereo not given): the outcome in test [1], in test [2], in test [3], in [4], in test [5] and in test [6] was inactive. The outcome in [7], in test [8] and in test [9] was inactive.

For `CCN(CC)c1ccc(N=Nc2ccccc2)cc1`, the outcome in test [1], in test [2], in test [3], in test [4], in test [5] and in [6] was inactive. For the same compound, the result in test [8] was inactive. In addition, the values for the AC50 in test [10] and in test [9] were 144 µM (active) and 7.22 µM (active), respectively.

`C=CCOC(=O)CC(C)C`: the call in [1], in [2], in test [3], in test [4], in test [5] and in test [6] was inactive. The compound was classed as inactive in test [8], in [10] and in test [9].

In the case of `CN(C)C(C)(C)CO`, the result in test [1], in test [2], in test [3], in test [4], in [5] and in [6] was inactive. For the same compound, the compound was called inactive in test [8], in test [10] and in test [9].

Take `CC1=CCC(=O)O1`: the result in [1], in [2], in [3], in test [4], in [5] and in [6] was inactive. Besides, the outcome in test [8] and in test [9] was inactive.

As to `O=C(O)C(F)(F)C(F)(F)C(F)(F)OC(F)(C(F)(F)F)C(F)(F)F`, the outcome in test [1], in test [2], in test [3], in test [4], in test [5] and in test [6] was inactive. Further, the result in [8], in test [10] and in [9] was inactive.

Regarding `COC(F)(C(F)F)C(F)(F)F` (stereo not given), the compound was classed as inactive in test [1], in test [2], in [3], in test [4], in test [5] and in test [6]. Also, the outcome in test [7], in test [8] and in test [9] was inactive.

With `O=C(Cl)C(F)(F)C(F)(F)C(F)(F)C(F)(F)C(F)(F)C(F)(F)F`, the compound was classed as inactive in [1], in test [2], in [3], in test [4], in test [5] and in [6]. For the same compound, the result in [7], in test [8] and in test [9] was inactive.

Regarding `CCC/C=C/CO`, the compound was classed as inactive in test [1], in test [2], in test [3], in [4], in [5] and in test [6]. Moreover, the compound was classed as inactive in test [8], in [10] and in [9].

For the compound `COc1ccccc1C=O`, the compound was called inactive in test [1], in [2], in test [3], in test [4], in [5] and in test [6]. Besides, the compound was called inactive in test [8], in test [10] and in test [9].

On to `CCC(C)CO` (stereo not given), for which the compound was classed as inactive in [1], in [2], in test [3], in test [4], in [5] and in [6]. Besides, the call in test [8], in test [10] and in test [9] was inactive.

Take `OCC(F)(F)C(F)(F)C(F)(F)C(F)(F)C(F)(F)C(F)(F)CO`: the outcome in test [1], in [2], in [3], in test [4], in [5] and in [6] was inactive. Moreover, the call in [8], in test [10] and in test [9] was inactive.

As to `Nc1cccnc1N`, the result in [1], in [2], in test [3], in test [4], in test [5] and in test [6] was inactive. The compound was classed as inactive in test [8], in test [10] and in [9].

Take `CO[Si](CCCOCC1CO1)(OC)OC` (stereo not given): the compound was called inactive in test [1], in test [2], in test [3], in [4], in test [5] and in test [6]. The compound was called inactive in test [8], in test [10] and in [9].

For `CC(O)C#CC(C)O` (stereo not given), the AC50 was 142 µM (active) in test [1]; 67.7 µM (active) in [2]; 99.5 µM (active) in test [4]; 70.5 µM (active) in test [8]; 57.2 µM (active) in [9]. Besides, the result in test [3], in [5] and in [6] was inactive.

Regarding `O=C(c1ccccc1)c1ccc(O)cc1O`, the call in test [1], in test [2], in test [4], in test [5], in [6] and in test [7] was inactive. Further, the result in [8], in [10] and in test [9] was inactive.

As to `CNS(=O)(=O)C(F)(F)C(F)(F)C(F)(F)C(F)(F)C(F)(F)C(F)(F)C(F)(F)C(F)(F)F`, the result in [1], in test [2], in [3], in [4], in test [5] and in test [6] was inactive. The result in test [8] and in test [9] was inactive.

`O=C=Nc1cccc2c(N=C=O)cccc12`: the compound was called inactive in test [1], in [2], in [3], in test [4], in [5] and in test [6]. The compound was classed as inactive in [8], in test [10] and in [9].

Regarding `C=C(C)C(=O)OCC(F)(F)C(F)(F)C(F)(F)C(F)F`, the outcome in test [1], in test [2], in test [3], in [4], in test [5] and in test [6] was inactive. Moreover, the outcome in [8] and in [9] was inactive.

On to `c1ccc(C[P+](c2ccccc2)(c2ccccc2)c2ccccc2)cc1`, for which the result in test [1], in test [2], in test [3], in [5], in [6] and in test [8] was inactive. Besides, the call in [10] was inactive. Besides, the AC50 in [4] is 31.3 µM (active); in test [9], 59.4 µM (active).

Take `CCc1ccc(C)nc1`: the result in test [1], in test [2], in test [3], in test [4], in [5] and in test [6] was inactive. Further, the call in test [8], in test [10] and in [9] was inactive.

Turning to `CCN(CC)c1ccc(C=O)cc1`, the result in [1], in [2], in test [3], in test [4], in test [5] and in [6] was inactive. Moreover, the outcome in [7], in [8] and in [9] was inactive.

For the compound `OCCCCl`, the compound was classed as inactive in [1], in [2], in test [3], in [4], in [5] and in [6]. Moreover, the compound was classed as inactive in test [8], in [10] and in test [9].

On to `OCC(O)CC(F)(F)C(F)(F)C(F)(F)C(F)(F)C(F)(F)C(F)(F)C(F)(F)C(F)(F)F` (stereo not given), for which the call in [1], in [2], in test [3], in [4], in test [5] and in [6] was inactive. Moreover, the result in test [8], in test [10] and in test [9] was inactive.

Take `CCn1c2ccccc2c2ccccc21`: the result in test [1], in [2], in test [3], in [4], in [5] and in [6] was inactive. Further, the result in test [8] and in [10] was inactive. Moreover, the AC50 in [9] was 73.9 µM (active).
